Experimental findings from PubChem BioAssay (EPA / NIEHS) are described below.

The term AC50 denotes the midpoint of the concentration-response curve, whichever way the signal moves.

Results filed as inconclusive are left out. Active and inactive are the calls of the source. Rule for the calls: active = hit-call score of the fitted dose curve at least 0.9, where 1 is the maximum; inconclusive = response in the unintended direction; inactive = score below 0.9.

Androgen Receptor/SRC-1 Co-activator, AR (gene 367), sequence (P10275 whole entry, looked up, the tested form may be a part): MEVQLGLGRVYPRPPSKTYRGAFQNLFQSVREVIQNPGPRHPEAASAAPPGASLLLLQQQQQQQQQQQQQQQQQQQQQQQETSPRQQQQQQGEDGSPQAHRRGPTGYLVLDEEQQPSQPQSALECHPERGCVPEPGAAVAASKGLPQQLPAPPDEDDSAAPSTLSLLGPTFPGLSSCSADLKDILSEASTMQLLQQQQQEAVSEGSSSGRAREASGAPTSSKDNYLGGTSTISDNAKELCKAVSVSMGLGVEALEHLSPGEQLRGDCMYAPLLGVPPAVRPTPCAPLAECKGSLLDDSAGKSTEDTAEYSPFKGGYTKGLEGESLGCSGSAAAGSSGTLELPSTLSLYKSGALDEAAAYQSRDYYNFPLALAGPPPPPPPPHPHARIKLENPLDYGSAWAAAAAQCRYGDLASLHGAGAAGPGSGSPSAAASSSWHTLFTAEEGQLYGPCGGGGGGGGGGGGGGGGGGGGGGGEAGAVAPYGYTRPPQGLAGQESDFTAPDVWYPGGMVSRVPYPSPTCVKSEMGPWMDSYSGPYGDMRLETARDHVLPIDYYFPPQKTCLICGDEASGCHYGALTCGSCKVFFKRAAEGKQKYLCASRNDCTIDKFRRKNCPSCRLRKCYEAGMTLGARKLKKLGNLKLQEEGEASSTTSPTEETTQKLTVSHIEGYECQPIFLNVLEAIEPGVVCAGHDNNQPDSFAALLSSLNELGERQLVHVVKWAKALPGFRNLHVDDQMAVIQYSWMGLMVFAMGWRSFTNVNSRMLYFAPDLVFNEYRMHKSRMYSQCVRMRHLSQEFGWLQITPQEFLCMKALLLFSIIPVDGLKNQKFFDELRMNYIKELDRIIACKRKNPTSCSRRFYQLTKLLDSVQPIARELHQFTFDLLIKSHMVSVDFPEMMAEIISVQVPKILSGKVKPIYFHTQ
Estrogen receptor (Homo sapiens) + Estrogen receptor beta (Homo sapiens), sequence (P03372 whole entry, looked up, the tested form may be a part): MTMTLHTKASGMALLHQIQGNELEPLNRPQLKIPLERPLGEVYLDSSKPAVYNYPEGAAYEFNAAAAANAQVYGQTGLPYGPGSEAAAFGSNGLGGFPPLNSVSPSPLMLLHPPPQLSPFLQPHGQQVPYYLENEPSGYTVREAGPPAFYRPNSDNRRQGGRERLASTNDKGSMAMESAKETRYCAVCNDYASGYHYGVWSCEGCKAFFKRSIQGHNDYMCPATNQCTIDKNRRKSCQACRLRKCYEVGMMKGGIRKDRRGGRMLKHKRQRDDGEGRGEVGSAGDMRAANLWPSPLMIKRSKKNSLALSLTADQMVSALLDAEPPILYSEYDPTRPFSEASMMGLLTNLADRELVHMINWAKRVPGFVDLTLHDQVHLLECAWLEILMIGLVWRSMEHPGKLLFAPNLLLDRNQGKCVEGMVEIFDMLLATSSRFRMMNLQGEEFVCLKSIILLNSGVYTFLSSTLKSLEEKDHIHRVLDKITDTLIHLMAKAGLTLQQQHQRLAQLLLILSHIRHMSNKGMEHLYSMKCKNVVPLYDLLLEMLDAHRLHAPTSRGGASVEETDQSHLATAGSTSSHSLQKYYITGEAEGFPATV
Estrogen receptor (Homo sapiens) + Estrogen receptor beta (Homo sapiens), sequence (Q92731 whole entry, looked up, the tested form may be a part): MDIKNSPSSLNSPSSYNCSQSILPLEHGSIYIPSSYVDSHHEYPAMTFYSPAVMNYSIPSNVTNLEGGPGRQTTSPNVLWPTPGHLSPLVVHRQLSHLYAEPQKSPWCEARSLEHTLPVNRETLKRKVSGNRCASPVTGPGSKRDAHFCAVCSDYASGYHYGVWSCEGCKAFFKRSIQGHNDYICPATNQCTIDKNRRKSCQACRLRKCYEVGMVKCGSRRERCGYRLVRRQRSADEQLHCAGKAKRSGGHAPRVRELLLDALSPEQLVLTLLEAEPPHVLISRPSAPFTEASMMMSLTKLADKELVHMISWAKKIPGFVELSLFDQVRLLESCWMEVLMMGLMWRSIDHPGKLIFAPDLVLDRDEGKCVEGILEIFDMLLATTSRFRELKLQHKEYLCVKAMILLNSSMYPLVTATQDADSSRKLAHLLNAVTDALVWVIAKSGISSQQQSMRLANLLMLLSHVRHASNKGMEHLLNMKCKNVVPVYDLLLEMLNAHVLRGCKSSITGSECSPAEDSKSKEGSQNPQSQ

One assay has as its target Androgen Receptor/SRC-1 Co-activator, AR (gene 367) (UniProt P10275). In words: OT_AR_ARSRC1_0960: Odyssey Thera (OT) 16-hour HEK293T Protein-Complementation Assay for Androgen Receptor/SRC-1 Co-activator (AID 2283353).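 Note: actives raise the signal above DMSO so potency reflects increased AR and SRC-1 complex.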 Put shortly: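 Split-Venus PCA, AR/SRC-1 fusions, stable HEK293T; 16 h compound exposure; imaged at 488 and 635 nm; N/C ratio (488 nm channel), min 400 cells/image; positive-direction fit, DMSO baseline.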
In the case of `COCc1nnc(-c2ccc[n+]([O-])c2)n1-c1c(Cl)c(Cl)cc2[nH]c(=O)c(=O)[nH]c12`, the call was inactive.
Turning to `OCCOCCOCCO`, the molecule was classed as inactive.
In the case of `COc1cc2c(c(OC)c1OC)-c1ccc(OC)c(=O)cc1[C@@H](NC(C)=O)CC2`, the AC50 was 133 nM (active).
`CCCCOC(=O)c1ccccc1`: the call was inactive.
For `OCc1ccccc1`, the result was inactive.

For a further assay the target is unchanged. In words: OT_AR_ARSRC1_0480: Odyssey Thera (OT) 8-hour HEK293T Protein-Complementation Assay for Androgen Receptor/SRC-1 Co-activator (AID 2283354).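 Note: hits raise the complementation signal above DMSO so AC50 marks enhancers.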 In outline:
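Measures AR/SRC-1 binding by Venus YFP fragment complementation in HEK293T stable lines at 8 h post-dose. Imaging quantifies the 488nm nucleus/cytoplasm ratio in ≥400 cells; DMSO defines baseline.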
Regarding `COCc1nnc(-c2ccc[n+]([O-])c2)n1-c1c(Cl)c(Cl)cc2[nH]c(=O)c(=O)[nH]c12`, the outcome was inactive.
On to `OCCOCCOCCO`, for which the result was inactive.
Take `COc1cc2c(c(OC)c1OC)-c1ccc(OC)c(=O)cc1[C@@H](NC(C)=O)CC2`: the call was inactive.
For the molecule `CCCCOC(=O)c1ccccc1`, the molecule was called inactive.

The next assay has as its target Estrogen receptor (Homo sapiens) + Estrogen receptor beta (Homo sapiens) (UniProt P03372+Q92731). In words: OT_ER_ERaERb_1440: Odyssey Thera (OT) 24-hour HEK293T Protein-Complementation Assay for Estrogen Receptor-alpha/-beta Homodimer (AID 2283356).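 Note: heteromer of ER alpha and ER beta binding domains; hits raise reporter fluorescence and both agonists and antagonists give an increase.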 In outline:
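HEK293T cells stably expressing a PCA pair of ERα LBD (aa 310-547) and ERβ LBD (aa 263-489) were dosed for 24 h. Fluorescence intensity increase versus DMSO vehicle was fitted as gain-of-signal.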
With `CCCCCCCC/C=C\CCCCCCCC(=O)OC[C@@H](O)[C@H]1OC[C@H](O)[C@H]1O`, the result was inactive.
On to `O=C(O)[C@H](O)[C@@H](O)C(=O)O`, for which the outcome was inactive.
For the molecule `c1ccc2cc3ccccc3cc2c1`, the outcome was inactive.
Same read-out and setting: with `COCc1nnc(-c2ccc[n+]([O-])c2)n1-c1c(Cl)c(Cl)cc2[nH]c(=O)c(=O)[nH]c12` the entry was “inactive”; with `OC[C@H]1O[C@@](CO)(O[C@H]2O[C@H](CO)[C@@H](O)[C@H](O)[C@H]2O)[C@@H](O)[C@@H]1O`, “inactive”; with `NC(N)=O`, “inactive”.
The same measure, in the same setting: with `CC(C)CC(C)O` (configuration not stated) the entry was “inactive”.
As for `CC(C)c1nnc2ccc(-c3ocnc3-c3cc(F)ccc3F)cn12`, the result was inactive.
As to `CCOc1ccc2[nH]cc(C(=O)NCc3ccccc3)c(=O)c2n1`, the result was inactive.
`O=S1(=O)CCCO1`: the result was inactive.
Regarding `NC(=O)N(O)[C@@H]1COc2cc(OCc3ccccc3)ccc21`, the outcome was inactive.
The same measure, in the same setting: with `O=C(O)CO` the entry was “inactive”; with `CC[C@H](C)C(=O)O[C@H]1C[C@H](O)C=C2C=C[C@H](C)[C@H](CC[C@@H](O)C[C@@H](O)CC(=O)O)[C@H]21`, “inactive”.
